Screens deposited in PubChem BioAssay by National Center for Advancing Translational Sciences (NCATS).
Rows were chosen to be rich in hits. Some 3.1% of all compounds tested hit in one or more screens of this group.
TRb SRC2 PPI = inhibitors of human thyroid hormone receptor beta-SRC2 interaction; P10828; TRbeta-SRC2 peptide binding, fluorescence polarization; receptor liganded with 1 µM T3; Potency, µM (top dose mostly 106 µM), inactives show at the top dose activity change, negative = inhibition, actives largely listed as inhibitors; actives 0.065% (n = 280,000);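 note: plate controls were bound peptide for no effect and peptide without receptor for full effect; nearly all actives have a fitted effect of over 50% in size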
Target sequence (P10828 whole entry, looked up): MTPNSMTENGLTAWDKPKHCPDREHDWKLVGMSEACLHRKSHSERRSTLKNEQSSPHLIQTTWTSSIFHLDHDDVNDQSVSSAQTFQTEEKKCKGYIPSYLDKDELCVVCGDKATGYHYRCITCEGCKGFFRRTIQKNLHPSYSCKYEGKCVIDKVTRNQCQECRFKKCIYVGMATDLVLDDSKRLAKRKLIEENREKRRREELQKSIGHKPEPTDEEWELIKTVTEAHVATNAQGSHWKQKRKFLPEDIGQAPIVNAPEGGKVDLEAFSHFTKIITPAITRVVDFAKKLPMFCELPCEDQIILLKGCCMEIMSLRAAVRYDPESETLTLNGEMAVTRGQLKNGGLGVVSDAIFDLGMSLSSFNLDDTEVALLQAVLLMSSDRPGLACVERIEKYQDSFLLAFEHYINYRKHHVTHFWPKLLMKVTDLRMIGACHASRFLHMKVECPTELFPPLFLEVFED
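Read-out is fluorescence polarization (555 nm excitation, 632 nm emission) of a Texas Red SRC2 coactivator peptide; loss of signal reflects blocked binding to human TRb ligand-binding domain in the presence of 1 uM T3.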
TR SRC2 fluor cs = Texas Red fluorescence interference in TRb-SRC2 counter-screen | TRb/SRC2 Texas Red total fluorescence interference | Potency, µM (series often up to 106 µM), without a hit: top-dose fluorescence change, negative = quenching | actives 0.29% (n = 280,000); active = well fitted curve in either direction with a large enough effect; inconclusive = small, poorly fitted or top-dose-only effect
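Human TRβ ligand-binding domain (0.6 uM) and Texas Red SRC2 peptide (20 nM) in Tris buffer with 1 uM T3 and 5% DMSO were incubated with pinned compound for 5 hr at ambient temperature. Total fluorescence was computed as S + 2P (555/632 nm).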
Tau ThT inhib = blocks human tau fibril formation measured by thioflavin T | P10636 | recombinant tau K18 P301L, heparin-induced fibrillization, ThT fluorescence | Potency, µM (series often up to 57.4 µM), for inactives: at the highest dose activity, negative = inhibition, actives largely listed as inhibitors | actives 2.1% (n = 270,000) | AID 1460; note: nearly all actives have a fitted effect of over 55% in size
Target sequence (P10636 561-689 P618L limits assumed): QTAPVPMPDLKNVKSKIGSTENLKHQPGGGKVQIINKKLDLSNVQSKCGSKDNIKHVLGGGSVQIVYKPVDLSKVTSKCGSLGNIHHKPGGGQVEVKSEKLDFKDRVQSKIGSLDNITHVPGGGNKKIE
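Aggregation was driven by heparin (20 uM final) acting on recombinant tau […] bearing P301L in 100 mM sodium acetate pH 7; fibrils were detected with Thioflavin T.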
Tau fluor cs = counter-screen for tau fibril formation inhibitors | AID 1463 | tau K18 P301L Alexa594 fluorescence, heparin fibrillization | actives 0.93% (n = 280,000) | Potency, µM (titrated, usually from 57.7 µM), without a hit: top-dose activity change, negative = decrease; note: nearly all actives have a fitted effect of over 55% in size
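Human tau K18 P301L (15 uM unlabeled, 0.24 uM Alexa 594-labeled) in 100 mM sodium acetate pH 7 with 20 uM heparin, 6 hr at 37 C. ThT 30 uM added, 1 hr ambient; Alexa 594 FP and total fluorescence read at 555/632 nm.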
Tau fibril FP = inhibitors of human tau fibril formation; K18 P301L tau heparin fibrillization, Alexa594 FP, 6 h; Potency, µM (titrated, usually from 57.7 µM), without a hit: top-dose activity, negative = inhibition, most hits filed as inhibitors; actives 0.39% (n = 280,000); AID 1468; note: nearly all actives have a fitted effect of over 55% in size
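Human tau K18 […] P301L fragment, 15 uM unlabeled plus 0.24 uM Alexa 594-labeled tau (final), with compound and 20 uM heparin in 100 mM sodium acetate pH 7; 6 hr at 37 C, then Alexa 594 FP read.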
Active calls of the source: *; ? = inconclusive; . = not tested or not shown; [ ] = another dose, or the depositor's remark. Unless noted, calls come from the whole dose curve; as a rule, active = well fitted curve in the direction sought with a large enough effect; inconclusive = small, poorly fitted or top-dose-only effect, or another doubt; inactive = no such curve, though single readings can be large; an effect the other way counts as inactive or inconclusive. Unless noted, % is set by controls: 0 for no effect and ±100 for the full control effect; potency is the fitted concentration of half-maximal effect.

SMILES	TRb SRC2 PPI	TR SRC2 fluor cs	Tau ThT inhib	Tau fluor cs	Tau fibril FP
O=C(CSc1nc2ccc(Cl)cc2[nH]1)Nc1ccc2c(c1)CCC2	0%	-2%	?	?	13µM*
COC(=O)c1sc(=S)sc1C(=O)OC	-1%	-4%	3.2µM*	-19%	?
COc1ccc(-c2cn3nc(N4CCCC(C(=O)NCc5ccccc5OC)C4)sc3n2)cc1 (stereo unspecified)	1%	2%	?	-20%	9%
COc1cccc(-c2nn(-c3ccccc3)cc2C(=O)Nc2nccs2)c1	3%	-5%	-10%	?	28µM*
Cc1ccccc1N=Nc1ccc(N=Nc2c(O)ccc3ccccc23)c(C)c1	-1%	0%	.	.	.
CCc1ccc2[nH]c(=O)c(C(c3nnnn3CC3CCCO3)N3CCCc4ccccc43)cc2c1 (stereo unspecified)	6%	-3%	11µM*	-27%	?
O=C(CNS(=O)(=O)c1ccccc1)OCC(=O)c1ccc([N+](=O)[O-])cc1	-2%	-1%	25µM*	-19%	?
O=C(Nc1ccc2nc(-c3ccco3)c(-c3ccco3)nc2c1)N1CCCCCC1	11%	22µM*[quencher]	7.1µM*	8.9µM*[quencher]	14µM*
Fc1ccc2[nH]c3c(N4CCc5ccccc5C4)ncnc3c2c1	8%	-2%	-6%	?	-4%
CCOC(=O)COc1ccccc1C1C(C(=O)OC)=C(C)NC2=C1C(=O)c1ccccc12 (stereo unspecified)	6%	-5%	14µM*	14µM*[quencher]	11%
CCCC(=O)OCCNc1cc(Sc2nc3ccccc3[nH]2)c2nonc2c1[N+](=O)[O-]	1%	2%	?	-28%	-2%
COC(=O)C1=C(C)N=C2SC(C#N)=C(N)N2C1c1ccc(OCc2ccccc2)cc1 (stereo unspecified)	1%	-4%	?	7.9µM*[quencher]	?
CC(C)=NNc1nc(-c2ccc(N3C(=O)CCC3=O)cc2)cs1	-6%	-1%	18µM*	?	?
COc1cccc(NC(=O)Cn2nc(C)c3c(C)n(-c4ccccc4)nc3c2=O)c1	-5%	?	-7%	-6%	-9%
COc1cc(C2N=C(N)Nc3nc4ccccc4n32)ccc1OCCC(C)C (stereo unspecified)	-8%	-24%	-10%	-22%	1%
O=C(N/N=C/c1ccc([N+](=O)[O-])o1)c1sc2ccccc2c1Cl	5%	0%	3.5µM*	?	-4%
Cc1ccc(-c2nc3ccc([N+](=O)[O-])cc3[nH]2)cc1	0%	4%	?	?	2%
CCOc1ccc(NC(=O)c2cc(S(=O)(=O)N3CCCCCC3)cn2C)cc1	-11%	2%	4%	-4%	-5%
COC(=O)c1c(NC(=O)CCCOc2cccc(C)c2)sc2c1CCC2	4%	6%	?	-18%	-9%
Cc1ccc(Sc2ccc(/C=C3/C(=O)NN(c4ccccc4)C3=O)o2)cc1	-5%	-1%	13µM*	?	-13%
COC(=O)c1cc2c(-c3ccccc3)c(C)c3ccccn3c-2c1C(=O)OC	-10%	1%	16µM*	?	15%
O=C(Nc1ccc(Cl)cc1)NC1CCCc2ccccc21 (stereo unspecified)	-16%	-3%	-8%	-15%	-15%
COc1c(O)cc2c(c1O)[C@@H]1O[C@@H](CO)[C@@H](O)[C@@H](O)[C@@H]1OC2=O	4%[53 µM]	-2%[53 µM]	.	.	.
CCOc1ccc(C(=O)NCCc2csc(-c3cccc(C)c3)n2)cc1	3%	4%	?	?	1%
O=c1ccc(N=Nc2ccccc2)ccc1O	-2%	-4%	4.5µM*	?	-3%
SMILES	TRb SRC2 PPI	TR SRC2 fluor cs	Tau ThT inhib	Tau fluor cs	Tau fibril FP
CN1/C(=C\C(=S)NC(=O)c2cccc(Br)c2)C(C)(C)c2ccccc21	12%	5%	7.1µM*	9%	11%
Cc1cc(SCC(=O)c2ccc3c(c2)OCO3)nc2ccccc12	7%	6%	?	?	-13%
CCCCCC(=O)Nc1nc(C)c(-c2csc(Nc3ccccc3OCC)n2)s1	7%	1%	?	?	10%
CC(C)c1ccc(OCC(=O)Nc2c(C(=O)c3ccc(F)cc3)oc3ccccc23)cc1	-2%	-28%	-5%	-11%	-12%
CCOC(=O)c1c(N)n(-c2ccc(N)cc2)c2nc3ccccc3nc12	2%	-14%	?	-12%	5%
Cc1cc(N2CCN(C)CC2)nc2ccc(NC(=O)c3ccccc3F)cc12	8%	1%	?	?	-2%
Cc1ccc(C(C[N+](=O)[O-])c2c(-c3ccccc3O)[nH][nH]c2=O)cc1 (stereo unspecified)	-4%	-2%	18µM*	-22%	?
Nc1c(C(=O)Nc2ccccc2)c2nc3ccccc3nc2n1-c1ccc(O)cc1	-1%	0%	?	14µM*[quencher]	?
Cc1cc(C)cc(NC(=O)Nc2ccc(N3CCCCC3)cc2)c1	-5%	-2%	?	20µM*[quencher]	10%
C/C(=N\NC1=NCCN1)c1ccc(N)c([N+](=O)[O-])c1	-1%	-2%	20µM*	-27%	-6%
O=C1C(=C2SCCCS2)CC/C1=C\c1ccc(F)cc1	-5%	-1%	1.1µM*	-3%	-5%
N#Cc1c(/N=C/c2ccc(Br)s2)sc2c1CCC2	1%	-4%	?	-14%	-6%
CCOCCCNC(=O)/C(C#N)=C/c1cc(OC)c(O)c([N+](=O)[O-])c1	-13%	-1%	14µM*	-11%	10%
CCc1ccc(NC(=O)CCn2c(=O)c3cccn3c3ccccc32)cc1	8%	-4%	-17%	-15%	3%
Cn1nc([N+](=O)[O-])c(C(C#N)c2nc3ccccc3n2C)c(Cl)c1=O (stereo unspecified)	-7%	-1%	16µM*	?	-5%
NC(=O)c1ccc(N2CCN(c3ccc(O)cc3)CC2)c([N+](=O)[O-])c1	6%	-5%	18µM*	-21%	1%
Clc1ccc2c(c1)c1ccccc1n2CN1CCOCC1	-10%	-4%	23%	?	-10%
O=C(/C=C/c1ccco1)c1ccc(O)cc1	13%	-4%	?	-14%	-10%
